Screening data: PubChem BioAssay, National Center for Advancing Translational Sciences (NCATS)
The list is not random: actives were taken first. Their share in the collection is about 7.3%.
NPC1 promoter act – activators of NPC1 promoter; AID 485313; 2.4% of 320,000 active; Huh7 NPC1 promoter luciferase reporter, 24 h; Potency, µM (top dose mostly 9.22 µM), inactives show top-dose activation, most hits filed as activators; note: % of control where 0% means no effect; nearly all actives have a fitted effect of over 60% in size
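Readout is luciferase luminescence, reflecting NPC1 promoter activation in stably transfected Huh7 cells after 24 h compound exposure at 37 °C in reduced-serum medium with 10% FBS.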
Rab9 promoter act – activators of Rab9 promoter; Huh7 Rab9 promoter-luciferase reporter, luminescence, 24 h; Potency, µM (top dose mostly 9.22 µM), for the others: top-dose activation, negative = inhibition, hits mostly activators; 2.8% of 320,000 active; note: % of control where 0% means no effect; nearly all actives have a fitted effect of over 60% in size
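Huh7 cells stably carrying a Rab9 promoter-luciferase reporter, 1500 cells per well in OP-MEM I with 10% FBS, treated with compound 24 hours at 37C. Luciferase activity read by luminescence after 10 minutes with Amplite reagent.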
ELG1 genotoxic – induces genotoxicity in HEK293T cells with luciferase-tagged ELG1; Potency, µM (top dose mostly 46 µM), without a hit: at the top dose activity change, positive = activation, most hits filed as activators; 1.3% of 330,000 active; HEK293T ELG1-luciferase reporter, luminescence, 16 h; note: % of control where 0% means no effect; nearly all actives have a fitted effect of over 60% in size
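Quantitative HTS format in 1536-well plates. HEK293T ELG1-luciferase reporter cells receive test compound and are incubated 16 hr at 37 °C, 5% CO2; ONE-Glo added, 30 min room temperature, then luminescence read.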
SMN2 splice up – enhancers of SMN2 splice variant expression. HEK293 SMN2-luciferase splicing reporter, luminescence, 30-36 h. Potency, µM (top dose mostly 46.1 µM), without a hit: at the highest dose activity change, positive = activation, actives largely listed as activators. 2.8% of 210,000 active. AID 1458; note: % of control where 0% means no effect; nearly all actives have a fitted effect of over 55% in size
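qHTS luciferase splicing reporter: luminescence rises when SMN2 exon 7 is included in transfected HEK293 cells. Compound exposure lasted 30-36 h at 37C, with 4.5 mM final sodium butyrate as control, followed by a ONE-Glo read.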
uPA surface inh – blocks generation of uPA at the cell surface; cell surface uPA generation assay, qHTS; Potency, µM (doses to about 38.3 µM), for the others: top-dose activity change, negative = inhibition, hits mostly inhibitors; 0.31% of 330,000 active; active = well fitted inhibition curve with a large enough effect; inconclusive = small, poorly fitted or top-dose-only effect; inactive = no such curve, though single readings can be large or run the other way; tested in mouse RAW 264.7 cells; note: % is set by controls: 0 for no effect and ±100 for the full control effect; nearly all actives have a fitted effect of over 55% in size
FLuc counter – inhibits or activates purified firefly luciferase, miR-21 counter-screen. P08659. purified FLuc, Km substrates, luminescence inhibition. Potency, µM (highest dose often 57.5 µM), for inactives: at the highest dose activity change, negative = inhibition, actives largely listed as inhibitors. 6.9% of 360,000 active;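 note: plate controls were vehicle for no effect and reference inhibitor for full effect; nearly all actives have a fitted effect of over 55% in size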
Target sequence (P08659 whole entry, looked up): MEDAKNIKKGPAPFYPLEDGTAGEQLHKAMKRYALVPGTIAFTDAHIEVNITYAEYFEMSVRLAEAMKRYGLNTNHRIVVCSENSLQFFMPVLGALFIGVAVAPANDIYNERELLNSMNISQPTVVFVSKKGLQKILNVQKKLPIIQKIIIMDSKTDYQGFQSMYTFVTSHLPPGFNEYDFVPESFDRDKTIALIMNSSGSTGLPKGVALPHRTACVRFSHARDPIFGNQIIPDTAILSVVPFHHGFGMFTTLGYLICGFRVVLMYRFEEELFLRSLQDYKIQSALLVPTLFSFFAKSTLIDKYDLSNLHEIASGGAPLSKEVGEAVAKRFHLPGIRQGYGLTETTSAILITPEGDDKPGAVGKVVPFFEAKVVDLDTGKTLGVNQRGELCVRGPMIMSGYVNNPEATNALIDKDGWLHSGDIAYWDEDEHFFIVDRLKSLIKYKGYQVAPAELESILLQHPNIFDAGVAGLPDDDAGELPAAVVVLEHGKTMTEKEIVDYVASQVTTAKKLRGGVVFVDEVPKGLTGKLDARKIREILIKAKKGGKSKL
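Purified P. pyralis luciferase (10nM final) with 10uM D-luciferin and 10uM ATP (Km levels) in 50mM Tris acetate pH 7.5, 10mM Mg acetate, 0.01% Tween-20, 0.05% BSA; qHTS 6-point titration, ~60 µM downward; luminescence read.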
Starred values were filed as active, the others as inactive; ? = inconclusive; · = no result given; [ ] = dose if it differs, or a comment. Unless noted, calls come from the whole dose curve; as a rule, active = well fitted curve in the direction sought with a large enough effect; inconclusive = small, poorly fitted or top-dose-only effect, or another doubt; inactive = no such curve, though single readings can be large; an effect the other way counts as inactive or inconclusive. Potency is the fitted concentration of half-maximal effect.

SMILES	NPC1 promoter act	Rab9 promoter act	ELG1 genotoxic	SMN2 splice up	uPA surface inh	FLuc counter
N#C/C(=N\Nc1ccc([N+](=O)[O-])cc1)C(=N)N1CCOCC1	?	2.8µM*	?	·	7%	?
COCc1nc2c([nH]1)c(=O)n(C)c(=O)n2CC(C)C	6%[46.1 µM]	4%[46.1 µM]	0%	16%	9%	-1%
CC(=O)Nc1cccc(OCCCNC(=O)c2ccc(F)cc2)c1	3%	21%	4%	·	7%	?
CNC(=S)N/N=C/c1ccc(-c2ccc(C(=O)O)cc2)o1	?	30%	?	·	-7%	17µM*
Cc1ccc(C)c2sc(NC(=O)c3ccc(S(=O)(=O)N4CCC(C)CC4)cc3)nc12	·	·	·	·	·	-16%
O/N=C/c1ccc2cccc(O)c2n1	1%	-4%	-4%	·	15%	?
CC(C)(C)N1C(=O)c2ccc(C(=O)Nc3ccc(C(=O)O)cc3)cc2C1=O	7%	6%	-1%	·	16%	11µM*
O=C(c1ccc(-c2ccccc2Cl)o1)N1CCN(S(=O)(=O)c2cccs2)CC1	?	?	0%	·	-14%	11µM*
CN1C(=C2C(=O)OC(C)(C)OC2=O)Sc2ccccc21	3.5µM*	2.5µM*	?	13%	-1%	15µM*
CCc1nnc(SCc2cccc(Cl)c2)c2cc3sccc3n12	·	·	·	-22%	·	-11%
O=C(CSc1nnc(NC(=O)Cc2ccccc2)s1)NCC1CCCO1 (centres undefined)	-2%	-9%	-2%	-12%	1%	-5%
Cc1cc(Nc2cc(Cl)ccc2C)n2nc(-c3ccccc3)nc2n1	·	·	·	-5%	·	4%
CC(=O)c1ccc(S(=O)(=O)Nc2cccc(-c3ccc(N4CCCC4)nn3)c2)cc1	·	·	·	·	·	9.5µM*
COc1cc(-c2noc(-c3ccc(N4CCOCC4)c([N+](=O)[O-])c3)n2)cc(OC)c1OC	·	·	·	·	·	19µM*
COc1ccc2nc(NC(=O)c3cccc(S(=O)(=O)N4CCOCC4)c3)sc2c1	0%	4%	0%	-29%	-8%	11µM*
N#CCCn1c(=O)cnc2cnc(OCc3ccccc3)nc21	·	·	·	1%	·	·
COc1cccc(N2C(=NC(=O)CCC3CCCC3)SC3CS(=O)(=O)CC32)c1 (centres undefined)	-1%	-1%	5%	·	1%	3%
CCOc1ccc(Sc2cc(C(=O)NCc3ccc(F)cc3)c3ccccc3n2)cc1	·	·	·	·	·	-3%
CCOc1ccc(-n2cnc3sc(C)c(C)c3c2=O)cc1	-5%	11%	0%	·	0%	-1%
Cc1ccc(NC(=S)N2CCC(O)CC2)c(C)c1	-8%	-1%	-4%	-4%	9%	-3%
COc1ccc2oc(-c3ccc(C)c(NC(=O)c4ccc(N5CCOCC5)c([N+](=O)[O-])c4)c3)nc2c1	16%	4%	?	4%	·	6µM*
COc1cc2cc(C(=O)N3CCOCC3)cc(-c3ccc(C)cc3)c2cc1OC	-3%	4%	-7%	·	4.5µM*	-1%
O=C(Nc1ccc(F)cc1F)c1cc2c(=O)n3ccccc3nc2s1	·	·	·	-7%	·	-6%
CC(C)C(=O)Nc1ccc(NC(=O)c2ccccc2Cl)nc1	?	3.2µM*	16µM*	·	-7%	21µM*
NC(=N\N=Cc1ccccc1)/C(N)=N/N=Cc1ccccc1	·	·	·	·	-2%	·
SMILES	NPC1 promoter act	Rab9 promoter act	ELG1 genotoxic	SMN2 splice up	uPA surface inh	FLuc counter
O=C(Nc1ccccc1)Nc1ccc(F)cc1F	?	4.5µM*	?	?	?	12µM*
N#Cc1nc(-c2ccccc2Cl)oc1N1CCOCC1	1%	8%	13%	-1%	-7%	-12%
COc1ccc(NC(=O)c2cc(-c3ccc(OC)c(OC)c3)nc3ccccc23)c(OC)c1	14%	18%	0%	·	4%	7.6µM*
CC(=O)c1cccc(OCc2cc(C(=O)N(C)CCc3cnn(C)c3)no2)c1	-1%	-3%	1%	·	-2%	0%
O=C(NCc1ccc(Cl)cc1)c1cnn2ccccc12	4µM*	2.5µM*	?	?	?	13µM*
COC(=O)c1ccc2[nH]c(C(C)(C)O)c(C)c2c1	?	?	?	·	-8%	19µM*
COC(=O)C1=C(O)/C(=C\c2cc(C)n(-c3ccccc3C)c2C)N=C1C	?	?	5%	-12%	-23%	1.1µM*
O=C(O)C(=O)/C(=C\c1cccc(Cl)c1)c1ccc2ccccc2n1	4%	0%	?	11µM*	4%	?
C(=N\NC1=Nc2cccc3cccc1c23)/c1cccnc1	3.5µM*	2.5µM*	?	11µM*	-5%	4.8µM*
O=c1c(/C=N/OCc2ccc(Cl)cc2Cl)c[nH]n1-c1cccc(Cl)n1	2%	7%	-5%	-15%	0%	11µM*
Cc1cccc(N/C=C/C(=O)c2cccs2)c1C	29%	?	1.8µM*	2µM*	-8%	0.34µM*
Cc1ccc(OC(=O)c2ccc([N+](=O)[O-])cc2Cl)cn1	-4%	-6%[1.84 µM]	1%	·	6%	12µM*
CN1/C(=C\C=N\O)C(C)(C)c2ccccc21	8%	-1%	2%	-2%	-1%	0%
Cc1ccc2cccc(NC(=O)C(C)(C)Oc3ccc(Br)cc3)c2n1	·	·	·	-13%	·	0%
COc1ccc2ccccc2c1/C=N/NC(=O)c1cccc(Br)c1	-2%	-2%	-7%	22%	1%	-4%
Cc1ccc(N=Nc2c(N)[nH]n3c(=O)cc(-c4ccccc4)nc23)cc1	1%	-3%	2%	-74%	3%	9.5µM*
COc1ccc(OC)c(/C=C2\SC(N3CCCCC3)=NC2=O)c1	21%	-5%	0%	·	0%	19µM*
O=Cc1cn(-c2ccccc2)nc1-c1ccc(F)cc1	22%	5%	-6%	·	-4%	12µM*
CCOC(=O)c1cncc(C(=O)O)c1	-11%	3%	-1%	-1%	-2%	0%
O=C(Oc1ccc(/C=N/NC(=O)c2ccccn2)cc1)c1ccc(Br)cc1	·	·	·	·	-1%	·
COC(=O)c1cc2oc3ccccc3c2n1Cc1nc(-c2ccccc2Cl)oc1C	·	·	·	1%	·	-4%
COC(=O)c1ccc(NC(=O)NC2CCCCC2)cc1	?	16%	17%	13µM*	-2%	?
CCN(C(=O)c1cc2c(=O)n3ccccc3nc2n1C)C1CCCCC1	27%	19%	16%	·	-12%	-15%
COc1ccc2c(c1)CCc1c(C(=O)N3CCOCC3)noc1-2	4µM*	3.2µM*	12µM*	13µM*	·	11µM*
CCOc1ncccc1C(=O)OCC(=O)Nc1ccc(-c2nc3ccc(C)cc3s2)cc1	0.45µM*	0.35µM*	7.3µM*	1.6µM*	-4%	5.4µM*
COc1ccc(N2CCN(C(CNC(=O)CC(C)C)c3ccc4c(c3)OCO4)CC2)cc1 (centres undefined)	·	·	·	·	·	5%
